In PubChem BioAssay AID2501 (Southern Research Specialized Biocontainment Screening …, 2010):
About 1,200 (55%) of roughly 2,200 compounds were called active. The limit is not given here; nearly all actives have IC50 up to about 92 µM. The set was probably picked from earlier hits. The list shows a part of the results.

Assay: counter assay for TAg ATPase ADP read-out – biochemical, ADP-Hunter, fluorescence, counter-screen (AID 2501);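 also: purified T antigen ATPase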
Details: series mostly up to 100 µM

Row | SMILES | IC50
1 | OC1CCN(C(=S)Nc2ccc(Nc3ccccc3)cc2)CC1 | 2.9 µM (active)
2 | ClCC1=Nc2cccc3cccc(c23)N1 | 4.21 µM (active)
3 | CNS(=O)(=O)c1cc(NC(=O)CCCNC(=O)c2ccc(Cl)cc2)ccc1C | inactive
4 | Oc1ccc(-c2nc3cnccn3c2Nc2ccc3c(c2)OCCO3)cc1 | 3.53 µM (active)
5 | Oc1ccc(/C=N/n2c(COc3ccccc3)n[nH]c2=S)cc1O | 9.32 µM (active)
6 | CC(NC(=O)Nc1ccc(O)cc1)(C(F)(F)F)C(F)(F)F | 6.77 µM (active)
7 | C=CCOc1cccc(CNc2ccc3[nH]c(=O)[nH]c3c2)c1 | 4.29 µM (active)
8 | C#CCOCCOCCOCCNc1nc(N2CCN(C(=O)CCCCCCCCCCNC(=O)[C@H]([C@@H](C)CC)n3cc(CCCCN=C(N)N)nn3)CC2)nc(N2CCN(C(=O)CCCCCCCCCCNC(=O)[C@H](CCCN=C(N)N)n3cc(C[C@@H](C)CC)nn3)CC2)n1 | inactive
9 | COc1cc(/C=N/NC(=O)c2cc(C3CC3)[nH]n2)ccc1O | 3.26 µM (active)
10 | O=[N+]([O-])c1ccc2c(c1N1CCCCC1)=NC1(CCCCC1)[N+]=2[O-] | inactive
11 | Cc1ccsc1C(=O)NCc1ccccc1Cl | 81.4 µM (active)
12 | CCn1c(SCC(=O)c2ccc(O)c(O)c2)nnc1-c1ccc(C)cc1 | 6.52 µM (active)
13 | O=C(Cn1c(=O)oc2ccccc21)Nc1n[nH]c(=S)s1 | 88.8 µM (active)
14 | COc1cc(/C=C2\CCc3c2nc2ccccc2c3C(=O)O)cc(OC)c1OC | inactive
15 | O=C1NC(=S)S/C1=C\c1ccc(SCc2ccccc2)o1 | inactive
16 | CC(=O)Oc1ccc(C(=O)OCC(=O)c2c(N)n(C)c(=O)n(C)c2=O)cc1OC(C)=O | 5.13 µM (active)
17 | CC(=O)O[C@H]1C[C@@]2(C)[C@@H](C[C@@H](O)[C@H]3[C@@]4(C)CC[C@@H](O)[C@@H](C)[C@@H]4CC[C@@]32C)/C1=C(\CCC=C(C)C)C(=O)O | inactive
18 | COc1ccc(CCN(C)Cc2nc(Cc3ccc(OC)c(OC)c3)no2)cc1OC | inactive
19 | Cc1nnc(SCC(=O)Nc2ccc(N(C)C)cc2)n(N)c1=O | 5.56 µM (active)
20 | CCN(CC)c1ccc(NC(=O)c2cccc(C)c2OC)c(C)c1 | 14.9 µM (active)
21 | N=C1/C(=C\c2ccc(SCc3ccco3)o2)C(=O)N=C2SC=NN12 | inactive
22 | O=C(CCC(=O)N1CCN(c2ccccc2F)CC1)N1CCN(c2ccccc2)CC1 | inactive

Row | SMILES | IC50
23 | CCn1c(SCC(=O)N/N=C/c2ccc(O)c(OC)c2)nc2ccccc21 | 6.63 µM (active)
24 | O=C(O)Cc1nn(Cc2ccc(Cl)cc2)c(=O)c2ccccc12 | inactive
25 | COc1cc(/C=C2\C(C)=C(C#N)c3nc(N)c(C#N)c(C)c32)ccc1OCC(=O)O | inactive
26 | Cc1ccc(S(=O)(=O)N2[C@@H](c3ccc(Cl)cc3)C(C(=O)O)=CC[C@H]2c2ccc(C(C)C)cc2)cc1 | inactive
27 | O=c1[nH]c2ccc(NCc3ccc(F)cc3)cc2[nH]1 | 5.43 µM (active)
28 | O=C(CCc1ccc(O)c(O)c1)NNC(=S)Nc1ccc(Br)cc1Cl | 19.5 µM (active)
29 | C/C(CC(=O)Nc1ccc(N(C)C)cc1)=N\NC(=O)c1ccncc1 | 7.2 µM (active)
30 | CCN(CC)S(=O)(=O)c1ccc(N2CCCCC2)c(NC(=O)/C=C/c2cc(OC)c(OC)c(OC)c2)c1 | inactive
31 | O=S(=O)(Nc1ccc2c(c1)nc1n2CCOC1)c1ccccc1 | inactive
32 | NNC(=O)c1sc2cc(C(F)(F)F)cnc2c1-c1ccccn1 | inactive
33 | CC(=O)Nc1nnc(SCc2cccc(F)c2)s1 | inactive
34 | CCOc1cc(/C=N\NC(=O)CC(=O)NCCc2ccccc2)ccc1O | 4.71 µM (active)
35 | Oc1cccc(/C=N/NC(=S)Nc2cccnc2)c1O | 8.21 µM (active)
36 | CCCNC(=O)c1ccc2c(=O)c(O)c(-c3cccc(Br)c3)[nH]c2c1 | inactive
37 | COc1ccc(C(=O)Nc2ccc3c(c2)CCCN3C(=O)c2cccs2)c(OC)c1 | inactive
38 | O=C(Nc1ccc(O)cc1)C1CCCO1 (stereo not given) | 5.34 µM (active)
39 | O=[N+]([O-])c1ccc(N2CCN(c3ccc(O)cc3)CC2)cn1 | 5.49 µM (active)
40 | O=C1OCC(CO)(CO)N=C1NNc1ccccc1Cl | 9.24 µM (active)
41 | O=C(O)c1cc(S(=O)(=O)Nc2ccc3oc(=O)sc3c2)ccc1O | inactive
42 | O=C(COC(=O)COc1cccc(C(F)(F)F)c1)NC1CCCC1 | inactive
43 | CC1CCN(CC(C)OC(=O)c2ccc3c(c2)OCCO3)CC1 (stereo not given) | inactive
44 | COc1cccc(C(=O)N(Cc2cc3cc(C)ccc3[nH]c2=O)C(C)C)c1 | inactive

Row | SMILES | IC50
45 | CCOC(=O)C1=C(O)/C(=C/c2cccc(OC)c2O)N=C1C | 7.3 µM (active)
46 | COc1cccc2sc(Nc3nnc(-c4cccs4)o3)nc12 | inactive
47 | Cc1ccc(C)c(S(=O)(=O)Nc2ccc(O)cc2)c1 | 6.11 µM (active)
48 | COc1ccc(N2C(=NC(C)=O)SC3CS(=O)(=O)CC32)cc1OC (stereo not given) | inactive
49 | O=c1cc(-c2ccc(O)cc2)oc2c(C3OCC(O)C(O)C3O)c(O)c(C3OC(CO)C(O)C(O)C3O)c(O)c12 (stereo not given) | 17.3 µM (active)
50 | CCOC(=O)C1=C(O)C(=O)N(Cc2cccnc2)C1c1ccc(OC)cc1 (stereo not given) | inactive
51 | Cc1ccc(C)n1-c1ccncc1 | inactive
52 | O=C(O)c1ccccc1NS(=O)(=O)c1ccc(NNC(=S)Nc2ccc(OC(F)F)cc2)c([N+](=O)[O-])c1 | 23 µM (active)
53 | Oc1ccc(/C=N/Nc2cc(N3CCOCC3)nc(N3CCOCC3)n2)cc1O | 4.67 µM (active)
54 | O=C(O)CC(C(=O)O)N1C(=O)/C(=C/C=C/c2ccco2)SC1=S (stereo not given) | inactive
55 | N#CSCC(=O)c1cccc2ccccc12 | inactive
56 | CN=C1S/C(=C\c2ccc(O)c(OC)c2)C(=O)N1C | 4.35 µM (active)
57 | CCOc1cc(N2CCOCC2)c(OCC)cc1NC(C)C(=O)N1CCC(C)CC1 (stereo not given) | 5.37 µM (active)
58 | Cc1ccc(OCCC(=O)N2CCN(c3ccc(O)cc3)CC2)cc1 | 4.43 µM (active)
59 | CCOC(=O)C1CCN(c2ncnc3c2nnn3Cc2ccccc2Cl)CC1 | inactive
60 | Cc1ccc(S(=O)(=O)Cc2cc(F)c([N+](=O)[O-])cc2[N+](=O)[O-])cc1 | inactive
61 | CN(C)Cc1cc(O)c(CN(C)C)cc1O | inactive
62 | Cc1cc(=O)[nH]c(N/N=C/c2c[nH]c3ccccc23)n1 | 5.41 µM (active)
63 | CC[C@H](C)/C=C/C1=CC2=C(Cl)C(=O)[C@@]3(C)OC(=O)C(C(=O)[C@H](C)[C@@H](C)O)=C3C2=CO1 | inactive
64 | C[C@@H](NC(=O)/C(C#N)=C/c1ccc(O)c(O)c1)c1ccccc1 | 4.73 µM (active)
65 | CN(Cc1ccco1)S(=O)(=O)c1nnc(NC(=O)c2cccc(Cl)c2)s1 | inactive
